Assay results published in PubChem BioAssay (NCATS).
Where “and” joins values, the source holds several entries; their conditions need not be identical. Equal values may be shown once. Results filed as inconclusive are left out. More than one record can exist for a structure, and the calls need not agree. Calls of active or inactive are those of the source. Unless noted, calls come from the whole dose curve; as a rule, active = well fitted curve in the direction sought with a large enough effect; inconclusive = small, poorly fitted or top-dose-only effect, or another doubt; inactive = no such curve, though single readings can be large; an effect the other way counts as inactive or inconclusive.

Columns and labels:
[1] = molecular target: Metallo-beta-lactamase type 2 (Klebsiella pneumoniae) (UniProt C7C422); experiment: qHTS to identify inhibitors of the New Delhi Metallo-beta-lactamase (NDM): assay validation screen against the NCATS LOPAC Collection (AID 1794843)
Procedure, shortened: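 Absorbance at 485 nm from nitrocefin turnover (50 uM solution added), read at plateau, gives the read-out. Compounds in DMSO were incubated first with 2 nM final NDM-1 in pH 7.0 HEPES buffer containing 1 uM ZnSO4 and 0.01% Tween20.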

[2] = molecular target: Glutathione peroxidase 1 (Homo sapiens) (UniProt P07203); experiment: Primary qHTS Assay for Inhibitors of Recombinant Selenoprotein Glutathione Peroxidase 1 (GPX1) (AID 1845191); note: nearly all actives have a fitted effect of over 65% in size
Procedure, shortened: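 GPX1 10 nM, GR 100 nM, GSH 1 mM, NADPH 0.5 mM, CHP 0.5 mM (final). 30-min cpd preincubation, RT. Ex340/Em450 read t=0, t=15 min.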

[3] = molecular target: Phospholipid hydroperoxide glutathione peroxidase GPX4 (Homo sapiens) (UniProt P36969); experiment: Primary qHTS Assay for Inhibitors of Recombinant Selenoprotein Glutathione Peroxidase 4 (GPX4) (AID 1845192); note: nearly all actives have a fitted effect of over 65% in size; note: potency is the fitted concentration of half-maximal effect
Procedure, shortened: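 qHTS, GR-coupled: GPX4 200 nM + cpd 30 min RT → GSH 1 mM, NADPH 0.5 mM, GR 100 nM → CHP 0.5 mM start; fluor 340/450 at t0 and t15 min; no-enzyme wells as control.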

[4] = NCATS anti-infectives library activity on the primary C. elegans qHTS viability assay (AID 1745855; calls by dose curve; note: potency is the fitted concentration of half-maximal effect); details: C. elegans worm area imaging, day 7
Procedure, shortened: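 GFP read-out by 488 nm laser cytometry at day 0, 3 and 7, gated on object perimeter, area and peak intensity, scored viability of PE254-GFP-FLuc worms exposed to compound in S medium with bacterial capsules at 21 °C.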

[5] = Quantitative High-Throughput drug screen in 47 multiple myeloma cell lines against the NCATS MIPE library collection: FR4_PLB cell viability assay (AID 1918924; note: nearly all actives have a fitted effect of over 35% in size; note: potency is the fitted concentration of half-maximal effect)
Procedure, shortened: (§1)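 qHTS of the MIPE 4.0 collection: 500 myeloma cells/well, 48 h drug exposure at 37C in 5% CO2, then CellTiter-Glo for 5 min at room temperature before luminescence reading.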

[6] = Quantitative High-Throughput drug screen in 47 multiple myeloma cell lines against the NCATS MIPE library collection: Delta47_JCRB cell viability assay (AID 1918925; note: nearly all actives have a fitted effect of over 45% in size; note: potency is the fitted concentration of half-maximal effect)
Procedure, shortened: (§2)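 Inhibition of cell viability is measured here. Each line was plated at 500 cells per well, treated with MIPE 4.0 drugs, kept 48 hours at 37C, then assayed for ATP content by CellTiter-Glo luminescence.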

[7] = Quantitative High-Throughput drug screen in 47 multiple myeloma cell lines against the NCATS MIPE library collection: EJM_DSMZ cell viability assay (AID 1918926; note: nearly all actives have a fitted effect of over 30% in size; note: potency is the fitted concentration of half-maximal effect)
Procedure, shortened: as §2

[8] = Quantitative High-Throughput drug screen in 47 multiple myeloma cell lines against the NCATS MIPE library collection: AMO1_DSMZ cell viability assay (AID 1918927; note: nearly all actives have a fitted effect of over 30% in size; note: potency is the fitted concentration of half-maximal effect)
Procedure, shortened: as §2

[9] = Quantitative High-Throughput drug screen in 47 multiple myeloma cell lines against the NCATS MIPE library collection: ARD_JJKsccE7 cell viability assay (AID 1918929; note: potency is the fitted concentration of half-maximal effect)
Procedure, shortened: as §2

[10] = Quantitative High-Throughput drug screen in 47 multiple myeloma cell lines against the NCATS MIPE library collection: Karpas620_DSMZ cell viability assay (AID 1918959); note: nearly all actives have a fitted effect of over 30% in size; note: potency is the fitted concentration of half-maximal effect
Procedure, shortened: as §1

[11] = Quantitative High-Throughput drug screen in 47 multiple myeloma cell lines against the NCATS MIPE library collection: Karpas417_ECACC cell viability assay (AID 1918961); details: Karpas417 myeloma viability, CellTiter-Glo ATP luminescence, 48 h; viability (% of DMSO): at 45.8 µM (top of the series); note: potency is the fitted concentration of half-maximal effect
Procedure, shortened: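 Luminescent ATP measurement with CellTiter-Glo gives viability, scaled between DMSO-only wells (100%) and media-only wells (0%). Cells, 500 per well, faced library compounds for 48 hours at 37C.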

[12] = Quantitative High-Throughput drug screen in 47 multiple myeloma cell lines against the NCATS MIPE library collection: KHM11_PLB cell viability assay (AID 1918962); note: nearly all actives have a fitted effect of over 35% in size; note: potency is the fitted concentration of half-maximal effect
Procedure, shortened: as §1

[13] = Quantitative High-Throughput drug screen in 47 multiple myeloma cell lines against the NCATS MIPE library collection: JIM3_ECACC cell viability assay (AID 1918963; note: nearly all actives have a fitted effect of over 35% in size; note: potency is the fitted concentration of half-maximal effect)
Procedure, shortened: as §1

[14] = Quantitative High-Throughput drug screen in 47 multiple myeloma cell lines against the NCATS MIPE library collection: JIM1_ECACC cell viability assay (AID 1918964; note: potency is the fitted concentration of half-maximal effect)
Procedure, shortened: as §2

[15] = molecular target: Nuclear receptor subfamily 1 group I member 3 (Homo sapiens) (UniProt Q14994); experiment: Primary qHTS for antagonist of constitutive androstane receptor (CAR) against the NCATS DSHEA and TCM libraries (AID 1794836)
Procedure, shortened: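 HepG2 cells stably carrying hCAR and a CYP2B6 luciferase reporter (2,500 cells/well) attached for 5 h, then received compounds with 48 uM CITCO for 24 h at 37C. ONE-Glo luminescence read antagonism; CellTiter-Fluor (405/540 nm) gave viability.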

[16] = Quantitative High-Throughput drug screen in 47 multiple myeloma cell lines against the NCATS MIPE library collection: ARP1_JJKsccF8 cell viability assay (AID 1918928; note: nearly all actives have a fitted effect of over 40% in size; note: potency is the fitted concentration of half-maximal effect)
Procedure, shortened: (§3)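 CellTiter-Glo luminescence after 48 h exposure gives viability, scaled between DMSO-only (100%) and media-only (0%) controls. Library compounds are pinned onto 500 myeloma cells per well, incubated at 37C with 5% CO2.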

[17] = Quantitative High-Throughput drug screen in 47 multiple myeloma cell lines against the NCATS MIPE library collection: KMM1_JCRB cell viability assay (AID 1918960); note: nearly all actives have a fitted effect of over 30% in size
Procedure, shortened: as §3

[18] = molecular target: Luciferin 4-monooxygenase (Photinus pyralis) (UniProt P08659); experiment: Primary firefly luciferase (FLuc) qHTS assay for identification of artifact compounds. (AID 1845220); details: outcome: dose series up to 54.1 µM unless noted; note: nearly all actives have a fitted effect of over 60% in size
Procedure, shortened: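 qHTS, 15 min compound preincubation with substrate (10 uM luciferin, 10 uM ATP) at RT, then 10 nM FLuc; 5 min; luminescence; % inhibition vs no-enzyme/DMSO controls, 4-parameter Hill fit.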

[19] = tested on: Nanoluciferase (engineered Oplophorus gracilirostris luciferase); experiment: Primary Nanoluciferase (NLuc) qHTS assay for identification of artifact compounds. (AID 1845222)
Procedure, shortened: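 Luminescence read-out of secreted NLuc in S16 cell conditioned medium (1:55); compounds tested with 15 min RT preincubation, then Nano-Glo substrate 1:100, 5 min. % inhibition vs no-enzyme and DMSO controls, 4-parameter Hill fit.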

Measured: Potency

Chain of Metallo-beta-lactamase type 2 (Klebsiella pneumoniae) (C7C422 whole entry, looked up): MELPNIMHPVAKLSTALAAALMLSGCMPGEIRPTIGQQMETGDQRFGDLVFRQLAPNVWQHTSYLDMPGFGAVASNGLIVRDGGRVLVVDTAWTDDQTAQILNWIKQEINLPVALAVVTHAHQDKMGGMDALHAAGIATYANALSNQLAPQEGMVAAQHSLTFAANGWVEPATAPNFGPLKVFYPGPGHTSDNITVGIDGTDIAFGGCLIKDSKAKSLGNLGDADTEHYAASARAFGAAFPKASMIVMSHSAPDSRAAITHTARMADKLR
Chain of Phospholipid hydroperoxide glutathione peroxidase GPX4 (Homo sapiens) (P36969 whole entry, looked up): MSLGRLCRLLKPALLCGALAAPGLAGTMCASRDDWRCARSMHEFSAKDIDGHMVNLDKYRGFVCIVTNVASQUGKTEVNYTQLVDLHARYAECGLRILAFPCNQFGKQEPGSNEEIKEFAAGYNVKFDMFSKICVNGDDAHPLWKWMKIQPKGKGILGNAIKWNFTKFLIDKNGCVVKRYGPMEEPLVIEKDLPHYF
Chain of Glutathione peroxidase 1 (Homo sapiens) (P07203 whole entry, looked up): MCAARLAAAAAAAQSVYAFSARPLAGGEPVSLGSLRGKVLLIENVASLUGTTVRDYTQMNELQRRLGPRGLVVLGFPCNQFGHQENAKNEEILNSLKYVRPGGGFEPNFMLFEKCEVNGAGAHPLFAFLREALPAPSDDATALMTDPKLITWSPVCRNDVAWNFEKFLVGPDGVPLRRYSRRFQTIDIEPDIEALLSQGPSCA
Chain of Nuclear receptor subfamily 1 group I member 3 (Homo sapiens) (Q14994 whole entry, looked up): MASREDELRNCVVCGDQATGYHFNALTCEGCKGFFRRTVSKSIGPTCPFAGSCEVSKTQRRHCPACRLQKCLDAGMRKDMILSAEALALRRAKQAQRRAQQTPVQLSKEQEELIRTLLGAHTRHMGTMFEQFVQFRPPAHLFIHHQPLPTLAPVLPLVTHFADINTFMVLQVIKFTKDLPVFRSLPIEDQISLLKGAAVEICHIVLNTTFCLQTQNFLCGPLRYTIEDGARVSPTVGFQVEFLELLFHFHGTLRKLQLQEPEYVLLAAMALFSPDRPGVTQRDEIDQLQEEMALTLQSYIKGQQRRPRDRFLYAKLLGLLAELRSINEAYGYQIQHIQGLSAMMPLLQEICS

NCc1cc(=O)[nH]o1
inactive: [1] | [2] | [3]

NC(=O)CN1CC(O)CC1=O (stereo not given)
inactive: [1] | [2] | [3]

CNCCc1ccc(O)c(O)c1
inactive: [1] | [2] | [3]

C[N+](C)(C)CC(=O)O
inactive: [1] | [2] | [3]

CCCN1CCO[C@@H]2c3cc(O)ccc3OC[C@H]21
inactive: [1] | [2] | [3]

CC1=C(O)C(=O)C=C2C1=CC=C1[C@@]2(C)CC[C@@]2(C)[C@@H]3C[C@](C)(C(=O)O)CC[C@]3(C)CC[C@]12C
active: [4] 4.59 µM | [5] 0.743 µM | [6] 0.833 µM | [7] 0.743 µM | [8] 0.526 µM | [9] 1.05 µM | [10] 1.05 µM | [11] 0.743 µM | [12] 0.743 µM | [13] 0.662 µM | [14] 0.743 µM
inactive: [2]

CC(C)Oc1cccnc1N(C)C1CCN(Cc2ccccc2)CC1
inactive: [1] | [2]

C[N+]1(C)C2CCC1CC(OC(=O)C(CO)c1ccccc1)C2 (stereo not given)
inactive: [1] | [2] | [3]

Cc1nccc2c1[nH]c1ccccc12
inactive: [1] | [2]

c1ccc(C2(c3ccccc3)CC2C2=NCCN2)cc1 (stereo not given)
inactive: [1] | [2] | [3]

Clc1cnc(Oc2ccc(Oc3ncc(Cl)cc3Cl)cc2)c(Cl)c1
inactive: [1] | [2] | [3]

C[C@@H]1O[C@H](C[N+](C)(C)C)C[C@H]1O
inactive: [1] | [2] | [3]

CC(C)NC(C)Cc1ccc(I)cc1 (stereo not given)
inactive: [1] | [2] | [3]

CN1C2CCC1CC(OC(=O)c1cc(Cl)cc(Cl)c1)C2 (stereo not given)
inactive: [1] | [2] | [3]

COc1cc(C(O)CN)ccc1O (stereo not given)
inactive: [1] | [2] | [3]

Cn1cnc(CCN)c1
inactive: [1] | [2] | [3]

NC1CCc2cc(O)c(O)cc2C1 (stereo not given)
inactive: [1] | [2] | [3]

CC(=O)[C@H]1CCC2C3CC[C@H]4C[C@H](O)CC[C@]4(C)C3CC[C@@]21C (stereo not given in full)
inactive: [1] | [2] | [3]

NC(N)=NOCCC(N)C(=O)O (stereo not given)
inactive: [1] | [2] | [3]

CCCN(CCC)C1CCc2ccc(O)cc2C1 (stereo not given)
inactive: [1] | [2] | [3]

NC(=NCCC[C@H](N)C(=O)O)N[N+](=O)[O-]
inactive: [1] | [2] | [3]

C#CCOC(=O)C1=CCCN(C)C1
inactive: [1] | [2] | [3]

NCCc1c[nH]c2ccccc12
inactive: [1] | [2] | [3]

CCCCc1ccc(C(=O)O)nc1
inactive: [1] | [2] | [3]

NC(CCP(=O)(O)O)C(=O)O (stereo not given)
inactive: [1] | [2]

CC1=C(C/C=C(\C)CCC[C@H](C)CCC[C@H](C)CCCC(C)C)C(=O)c2ccccc2C1=O
inactive: [15]

NCCc1c[nH]c2ccc(O)cc12
inactive: [1] | [2] | [3]

O=C(Cc1ccc(Cl)c(Cl)c1)N1CCCCC1CN1CCCC1 (stereo not given)
inactive: [1] | [2]

C[C@@H](N)Cc1cnc[nH]1
inactive: [1] | [2]

O=C1CCCN1CC#CCN1CCCC1
inactive: [1] | [2]

CCCN1CCC[C@H](c2cccc(O)c2)C1
inactive: [1] | [2]

C[C@]12CCC3C(CC[C@H]4C[C@H](O)CC[C@]34C)C1CC[C@@H]2C(=O)CO (stereo not given in full)
inactive: [1] | [2] | [3]

CCCCCC[C@H]1C(=O)O[C@H](C)[C@H](NC(=O)c2cccc(NC=O)c2O)C(=O)O[C@@H](C)[C@@H]1OC(=O)CC(C)C
active: [4] 7.27 µM | [5] 0.0662 µM | [6] 0.0526 µM | [8] 0.235 µM | [16] 0.0418 µM | [9] 0.372 µM | [10] 0.935 µM | [11] 0.332 µM | [12] 0.105 µM | [13] 0.0469 µM | [14] 0.372 µM
inactive: [2]

CCCN(CCC)[C@@H]1CCc2ccc(O)cc2C1
inactive: [1] | [2] | [3]

O=[N+]([O-])c1ccc([As](=O)(O)O)cc1
inactive: [2]

CC[C@@]1(O)C(=O)OCc2c1cc1n(c2=O)Cc2cc3ccccc3nc2-1
active: [5] 0.296 µM | [6] 0.0743 µM | [7] 0.209 µM | [8] 0.0235 µM | [16] 0.118 µM | [9] 0.372 µM | [10] 0.418 µM | [11] 0.296 µM | [12] 0.235 µM | [13] 0.264 µM | [14] 0.132 µM
inactive: [1] | [2]
inactive and 9.04 µM (active): [3]

CC[C@@H](C(N)=O)N1CCCC1=O
not listed: [3] | [4] | [11] | [14] | [15] | [18] | [19]
inactive: all other assays above

O=C(O)[C@@H]1CCN1
inactive: [2]

CS(=N)(=O)CC[C@H](N)C(=O)O (stereo not given in full)
inactive: [1] | [2] | [3]

C=CCN1CC[C@]23CCCCC2[C@H]1Cc1ccc(O)cc13 (stereo not given in full)
inactive: [1] | [2] | [3]

c1ccc2sc(C3(N4CCCCC4)CCCCC3)cc2c1
inactive: [1] | [2] | [3]

Oc1ccc2c3c1O[C@H]1c4[nH]c5c(c4C[C@@]4(O)[C@@H](C2)N(CC2CC2)CC[C@]314)C[C@@]1(O)[C@H]2Cc3ccc(O)c4c3[C@@]1(CCN2CC1CC1)[C@H]5O4
not listed: [4] | [11] | [15] | [17] | [18] | [19]
inactive: all other assays above

CNCCc1c[nH]c2ccc(O)cc12
inactive: [2] | [3]

NC(CP(=O)(O)O)C(=O)O (stereo not given)
inactive: [2] | [3]

CC(=O)NCCc1c[nH]c2ccccc12
inactive: [1] | [2] | [3] | [18] inactive [at 86.2 µM] | [19]
